Only a selection was taken, and hits are over-represented in it overall.
DUX4 inh = inhibitors of DUX4-driven ZSCAN4 reporter expression, primary screen, 293T cells, Gaussia and Italica luciferase. 293T-iDUX4 ZSCAN4-Gaussia luciferase reporter, 24 h; hits give low values. activity change, negative = inhibition, % (no concentration beside the values). actives 0.8% (n = 37,000);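 active means mean inhibition of at least 10% in the main channel, exceeding the control channel by a set limit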;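 further: 0% = median of neutral control wells and -100% = median of positive control wells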
Starred values were filed as active, the others as inactive; ! = not confirmed by another sample.

SMILES | DUX4 inh
COc1ccc(-c2ccc3c(c2)[C@H]2[C@H](CCN2Cc2ccncc2)[C@@H](CO)N3)cc1 | 7
Cc1noc(C)c1NC(=O)N(C)C[C@H]1Oc2ccc(N(C)C)cc2CC(=O)N([C@H](C)CO)C[C@@H]1C | 4
COc1ccccc1CN1C[C@@H]2N[C@H](C1)C2c1ccc(-c2ccncc2)cc1 (stereo partly specified) | -14*!
CCCC#Cc1ccc([C@@H]2[C@H](CO)N3CCCCN(S(=O)(=O)Cc4ccccc4)C[C@@H]23)cc1 | -9
COc1ccccc1CNC(=O)C[C@@H]1C[C@@H]2c3cc(NC(=O)CN(C)C)ccc3O[C@@H]2[C@@H](CO)O1 | 6
O=C([C@@H]1[C@@H](CO)[C@@H]2Cn3c(ccc(-c4cncnc4)c3=O)[C@@H]2N1CC1CC1)N1CCCCC1 | -4
COc1ccc2c3c([nH]c2c1)[C@@H](CO)N(Cc1ccccc1F)CC31CN(C)C1 | -9
COCC(=O)N1CC2(CCN(Cc3ccccc3Cl)CC2)c2c([nH]c3cc(OC)ccc23)[C@H]1CO | -5
COc1ccc2c3c([nH]c2c1)[C@@H](CO)N(Cc1ccncc1)CC31CN(C(=O)c2cccnc2)C1 | 18
CCS(=O)(=O)N1CC2(CN(Cc3ccccc3F)[C@@H](CO)c3[nH]c4cc(OC)ccc4c32)C1 | -46*
COc1ccc2c3c(n(C)c2c1)[C@H](CO)N(CC1CC1)CC31CN(C(=O)c2ccc(F)cc2)C1 | -37*
CS(=O)(=O)N1[C@@H]2Cn3c(cccc3=O)[C@H]1[C@@H](C(=O)NCc1ccc(F)cc1)[C@@H]2CO | 6
O=C(C1CCOCC1)N1CC2(C1)[C@H](c1ccccc1)[C@@H](CO)N2Cc1ccc(Cl)cc1 | -3
COc1cccc(-c2ccc(C3[C@@H]4CN(S(=O)(=O)Cc5ccccc5)C[C@H]3N4)cc2)c1 (stereo partly specified) | -22*
COc1ccc2c3c([nH]c2c1)[C@@H](CO)N(C(=O)CN(C)C)CC31CN(C(=O)c2cccnc2)C1 | 19
COc1ccc2c3c(n(C)c2c1)[C@@H](CO)N(C(=O)c1ccc(F)cc1)CC31CCN(CC2CC2)CC1 | 2
CN1c2ccc(Br)cc2[C@@H]2[C@@H](CCN2S(=O)(=O)c2ccccc2F)[C@H]1CO | 3
CN1CCN(C(=O)C[C@@H]2C[C@H]3c4cc(NC(=O)c5ccc6c(c5)OCO6)ccc4O[C@H]3[C@H](CO)O2)CC1 | 11
C[C@H]1CC=CC[C@@H](c2ccc(F)cc2)NC(=O)[C@H](C)N(C)C(=O)c2ccccc2O1 (mixture of isomers) | -1
COCC(=O)Nc1ccc2c(c1)C(=O)N(C)C[C@H](OC)[C@@H](C)CN(Cc1cncnc1)[C@H](C)CO2 | 6
C/C=C/c1ccc(C2[C@H]3CNC[C@@H]2N3Cc2ccc3c(c2)OCO3)cc1 (stereo partly specified) | 9
C[C@@H]1CN([C@H](C)CO)C(=O)c2cc(-c3cccc(F)c3)cnc2O[C@H]1CN(C)C(=O)c1cnccn1 | 0
CO[C@H]1CN(C)C(=O)c2ccc(NC(=O)Nc3ccccc3F)cc2OC[C@H](C)N(CC2CC2)C[C@H]1C | -7
N#Cc1cccc(-c2ccc3c(c2)[C@@H]2[C@@H](CCN2Cc2cncnc2)[C@@H](CO)N3)c1 | -5
O=C(c1ccncc1)N1C[C@@H]2N[C@H](C1)C2c1ccc(-c2ccncc2)cc1 (stereo partly specified) | 5
SMILES | DUX4 inh
C[C@H]1CN([C@@H](C)CO)S(=O)(=O)c2ccc(-c3cncnc3)cc2O[C@H]1CN(C)C(=O)c1cccc(F)c1 | -1
N#Cc1ccc(-c2ccc(C3[C@H]4CNC[C@@H]3N4C(=O)Nc3ccccc3F)cc2)cc1 (stereo partly specified) | -3
CN(C)C(=O)c1ccc(-c2ccc(C3[C@@H]4CN(S(=O)(=O)c5ccccc5F)C[C@H]3N4)cc2)cc1 (stereo partly specified) | 1
Cc1ccccc1S(=O)(=O)N1[C@@H]2CNC[C@H]1C2c1ccc(-c2cccc(C#N)c2)cc1 (stereo partly specified) | -8
Cc1ccc(-c2ccc(C3[C@@H]4CN(Cc5cccnc5)C[C@H]3N4)cc2)cc1 (stereo partly specified) | -22*!
C[C@H](CO)N1C[C@H](C)[C@H](CN(C)Cc2ccccc2C(F)(F)F)OCc2ccccc2-c2c(n(C)c3ccccc23)C1=O | -59*
C[C@@H]1CCCCO[C@@H](CN(C)S(=O)(=O)c2cccs2)[C@@H](C)CN([C@H](C)CO)C(=O)c2cc(NC(=O)c3ccccc3)ccc2O1 | 2
O=C(C[C@H]1CC[C@@H](NS(=O)(=O)c2ccccc2)[C@H](CO)O1)NCc1ccc(Cl)c(Cl)c1 | -6
O=C(c1ccc2c(c1)OCO2)N1CC[C@@H]2[C@H]1c1cc(C#Cc3ccccc3)ccc1N[C@@H]2CO | -8
COc1ccc([C@H]2CC=CC[C@@H](C)Oc3ccccc3C(=O)N(C)[C@H](Cc3ccccc3)C(=O)N2)c(OC)c1 (mixture of isomers) | 6
C(=C\c1ccc(C2[C@@H]3CN(Cc4cccnc4)C[C@H]2N3)cc1)/c1ccccc1 (stereo partly specified) | -45*!

Source: PubChem (Broad Institute)
